PI4K2A inh = PI4K2A (human) kinase inhibition. 420,000 compounds, 0.13% hits. Q9BTU6. activity change, negative = inhibition, % at 76.9 µM. purified PI4K2A, ADP-Glo luminescence, 1 h; active compounds read low; in the data active means activity change below about -50%; inconclusive means mostly about -30% to -49%
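Compounds are screened against recombinant PI4K2A using PI as substrate and ATP, the latter dispensed at 300 microM. Reactions run one hour at ambient temperature before ADP-Glo detection; full inhibition defined by wells lacking enzyme.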
Tb PGK inh = inhibitors of T. brucei phosphoglycerate kinase; 380,000 compounds, 0.043% hits; PGK/GAPDH coupled, Kinase-Glo luminescence, 60 min; P07378; Potency, µM (doses to about 57.5 µM), usual class: inhibitors; further: nearly all actives have a fitted effect of over 60% in size
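Luminescent ATP detection (Kinase-Glo Plus) follows a 60-minute room-temperature incubation, with wells lacking PGK as controls. Buffer: 100 mM TEA (pH 7.6), 5 mM MgCl2, 0.01% Tween-20. Coupling enzyme GAPDH (100 nM final) supplies unstable 1,3-BPG in-well.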
Pin1 inh = inhibitors of human Pin1. Pin1 FP peptide displacement, HiFluor488, 10 min. 390,000 compounds, 0.009% hits. Potency, µM (highest dose often 115 µM), hits mostly inhibitors. Q13526; active means well fitted inhibition curve with a large enough effect in the polarisation, with a control signal flat, not every such curve was filed as active; inconclusive means small, poorly fitted or top-dose-only effect, or effect the other way, or a change in a side signal; inactive means no such curve, though single readings can be large or run the other way; the % refers to the polarisation
Target sequence (Q13526 whole entry, looked up): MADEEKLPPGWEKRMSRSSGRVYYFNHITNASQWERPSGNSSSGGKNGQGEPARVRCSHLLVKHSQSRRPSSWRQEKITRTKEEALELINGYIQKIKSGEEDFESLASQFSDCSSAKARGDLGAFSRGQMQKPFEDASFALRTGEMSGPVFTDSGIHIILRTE
PI5P4Ka inh = blocks human PI5P4K alpha kinase activity; PI5P4Kalpha enzyme, ADP-Glo luminescence, 60 min; active compounds read low; 330,000 compounds, 1.2% hits; max response, %; active means max response of -50% or lower; inconclusive means between -30% and -50%; inactive means -30% or higher; further: value at the top dose of about 77 µM
Target sequence (P48426 whole entry, looked up): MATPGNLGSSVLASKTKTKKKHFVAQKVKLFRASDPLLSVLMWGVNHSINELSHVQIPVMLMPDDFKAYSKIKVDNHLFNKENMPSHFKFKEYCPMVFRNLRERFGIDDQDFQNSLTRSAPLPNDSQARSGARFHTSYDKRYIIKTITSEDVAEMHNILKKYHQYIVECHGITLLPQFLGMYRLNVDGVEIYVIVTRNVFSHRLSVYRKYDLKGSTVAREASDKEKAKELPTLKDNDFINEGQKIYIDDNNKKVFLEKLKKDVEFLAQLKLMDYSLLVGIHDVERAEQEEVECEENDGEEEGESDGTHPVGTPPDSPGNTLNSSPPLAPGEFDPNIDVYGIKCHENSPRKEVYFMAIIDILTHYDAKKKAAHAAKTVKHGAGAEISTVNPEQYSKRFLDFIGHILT
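Enzyme plus substrate dispensed, test compounds pinned in, then ATP (5 microM final) added. After 60 min at RT, ADP-Glo reagent 1 for 45 min and reagent 2 for 30 min preceded luminescence imaging.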
Tb PFK inh = T. brucei PFK enzyme inhibition. O15648. T. brucei PFK, ADP-Glo luminescence. Potency, µM (doses to about 57.5 µM), actives largely listed as inhibitors. 330,000 compounds, 0.17% hits. AID 485367; further: nearly all actives have a fitted effect of over 60% in size
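ADP-Glo luminescence quantified ADP after 45 min at room temperature, with 1.25 nM T. brucei PFK, 0.1 mM ATP and 0.5 mM fructose-6-phosphate in pH 8.0 TEA buffer. qHTS titrations up to 57 µM; curves classified by quality.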
Of the large screens only hits and unclear results are named; the others gave an inactive call. The full list was thinned out, with hits kept by preference. Unless noted, the call rests on the fitted dose curve; in most records, active means well fitted curve in the direction sought with a large enough effect; inconclusive means small, poorly fitted or top-dose-only effect, or another doubt; inactive means no such curve, though single readings can be large; an effect the other way counts as inactive or inconclusive.

O=c1c2cc(C(F)(F)F)ccc2sn1-c1ccccc1	PI5P4Ka inh -102.2 (no result: Pin1 inh, Tb PFK inh)
CCCCCCCCN1CN2Cc3cc(OC)ccc3C2CS1(=O)=O (stereo not given)	none (no result: Tb PGK inh, Pin1 inh, PI5P4Ka inh, Tb PFK inh)
COc1cc(NS(=O)(=O)c2ccc(N)cc2)nc(C)n1	none (no result: Tb PGK inh, Pin1 inh, PI5P4Ka inh, Tb PFK inh)
O=C1CC(=O)N(Cc2ccco2)C(=O)N1	PI4K2A inh inconclusive, Tb PGK inh 5.01µM, Pin1 inh inconclusive, Tb PFK inh 23.9µM (no result: PI5P4Ka inh)
Nc1cccnc1Sc1cccc(Cl)c1	PI4K2A inh -69.3, Pin1 inh inconclusive, Tb PFK inh inconclusive
COc1ccc(C2c3c(nc(CCc4ccccc4)[nH]c3=O)Oc3ccc4ccccc4c32)cc1OC (stereo not given)	none (no result: PI4K2A inh, Tb PGK inh, PI5P4Ka inh, Tb PFK inh)
O=C(Nc1cccc([N+](=O)[O-])c1)NC1CCCCN(Cc2cccc(Cl)c2)C1=O (stereo not given)	none (no result: Tb PGK inh, Pin1 inh, PI5P4Ka inh, Tb PFK inh)
C=CCn1c(SCC(=O)Nc2ccc(C(=O)O)cc2)nc2scc(-c3ccccc3)c2c1=O	PI5P4Ka inh -91.6
COc1ccc(NC(=O)C(OC(=O)CNC(=O)c2ccccc2)c2ccccc2)c(C)c1 (stereo not given)	none (no result: PI4K2A inh, Tb PGK inh, PI5P4Ka inh, Tb PFK inh)
O=C1C2C(C(=O)N1/N=C/c1cc([N+](=O)[O-])c(O)cc1O)C1C=CC2C12CC2 (stereo not given)	PI5P4Ka inh -74
O=C(N/N=C/c1cccc([N+](=O)[O-])c1)C1COc2ccccc2O1 (stereo not given)	none
CC(C)(C)c1ccc(C(=O)NCC(=O)OC(C(=O)Nc2cc(C(F)(F)F)ccc2Cl)c2ccccc2)cc1 (stereo not given)	none (no result: PI4K2A inh, Tb PGK inh, PI5P4Ka inh, Tb PFK inh)
O=C(O)c1ccccc1NS(=O)(=O)c1ccc(NN=Cc2ccc(F)cc2)c([N+](=O)[O-])c1	PI5P4Ka inh -57.8 (no result: Pin1 inh)
Cc1ccc(Cl)c(OCC(O)CNC(C)(C)C)c1 (stereo not given)	none (no result: Tb PGK inh, Pin1 inh, PI5P4Ka inh, Tb PFK inh)
Cc1cc(C)cc(Cn2ncc3c4sc(C)cc4n(C)c3c2=O)c1	none (no result: PI4K2A inh, Tb PGK inh, PI5P4Ka inh, Tb PFK inh)
Cc1ccc(/C=C/c2nc3ccccc3n2S(=O)(=O)c2ccc(Br)cc2)cc1	PI4K2A inh -63.5 (no result: PI5P4Ka inh, Tb PFK inh)
Cc1cc(C)n2ncc(C(=O)NCC(C)C)c2n1	none (no result: PI4K2A inh, Tb PGK inh, PI5P4Ka inh, Tb PFK inh)
C=CCn1c(SCC(=O)Nc2ccc(C(=O)O)cc2)nc2sc(C)c(C)c2c1=O	PI5P4Ka inh -60.0
Nc1nc(N)c2c(OCC3CCN(Cc4ccccc4F)CC3)cccc2n1	none (no result: PI4K2A inh, Tb PGK inh, PI5P4Ka inh, Tb PFK inh)
O=CC(O)C1OC(=O)C(O)C1O (stereo not given)	Tb PGK inh 6.3µM, Pin1 inh inconclusive, PI5P4Ka inh inconclusive (no result: Tb PFK inh)
COc1ccc(/C=C2\CCn3c2nc2cc(C(=O)O)ccc2c3=O)cc1O	Pin1 inh inconclusive, PI5P4Ka inh -54
O=C(O)c1ccccc1NS(=O)(=O)c1ccc(N/N=C/c2ccc(O)c(O)c2)c([N+](=O)[O-])c1	Tb PGK inh 35.5µM, PI5P4Ka inh -95.8 (no result: Pin1 inh, Tb PFK inh)
N#CC1C(=O)NC(=O)C(C#N)C12CCCC2 (stereo not given)	PI5P4Ka inh -51 (no result: Tb PGK inh, Pin1 inh, Tb PFK inh)
O=C1c2cccnc2-c2ncccc21	none
Cc1cc2c(s1)c1cnn(Cc3c(F)c(F)c(C)c(F)c3F)c(=O)c1n2C	none (no result: PI4K2A inh, Tb PGK inh, PI5P4Ka inh, Tb PFK inh)
COc1ccc(NS(=O)(=O)c2ccc(NN=Cc3ccc(C(=O)O)cc3)c([N+](=O)[O-])c2)cc1	none (no result: PI4K2A inh, Tb PGK inh, Pin1 inh, PI5P4Ka inh)
N#Cc1c(Nc2cccc(F)c2)sc2c(O)cc(=O)[nH]c12	Pin1 inh inconclusive, PI5P4Ka inh -75.7
O=C(Nc1ccc2nc(-c3ccco3)c(-c3ccco3)nc2c1)N1CCCCCC1	PI4K2A inh -50.6, Pin1 inh inconclusive (no result: PI5P4Ka inh)
C[C@@H]1[C@@H](Sc2ccccc2)CC(=O)O[C@@H]1c1ccc(-c2ccccc2)cc1	PI4K2A inh -62.7 (no result: Tb PFK inh)
C=CCn1c(CNC(=O)c2cccs2)nnc1SCC(=O)Nc1ccc(C(=O)O)cc1	PI5P4Ka inh -62.9
C#CCOCCOCCOCCNc1nc(N2CCN(C(=O)CCCCCCCCCCNC(=O)Cn3cc(C[C@@H](C)O)nn3)CC2)nc(N2CCN(C(=O)CCCCCCCCCCNC(=O)[C@H](CCCN=C(N)N)n3cc(C[C@@H](C)CC)nn3)CC2)n1	Pin1 inh inconclusive, PI5P4Ka inh -75.7
COc1ccc(C2C(C#N)=C(N)OC(C(C)(C)C)=C2C#N)cc1OC (stereo not given)	none
COc1cc(/C=C2/C(=O)ON=C2C)cc(Cl)c1O	PI5P4Ka inh -59
COCc1nn2c(=O)cc(N3CCNCC3)nc2s1	none (no result: PI4K2A inh, Tb PGK inh, PI5P4Ka inh, Tb PFK inh)

Bioassay records (PubChem BioAssay)
